Source: PubChem BioAssay
Many of the other results were omitted from the sample, so hits are more common in it than they were.
Methyltransferases = Primary Screen for Target Class Profiling of Small Molecule Inhibitors of Methyltransferases. purified enzyme, MTase-Glo SAH luminescence; stronger effect = lower value. calls only at 40 µM. 3.9% of 25,000 active. AID 1745853, 2022; call rule not given here
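Each enzyme was reacted with SAM and its substrate, with compounds tested once at 40 uM; SAH formed was read by MTase-Glo luminescence.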
Numbers without * were called inactive; i = inactive; + = active, no number; ! = repeats disagree. % is scaled to controls: 0 for no effect and ±100 for the full control effect.

SMILES | Methyltransferases
CN1C(=O)c2cc(C(=O)NCCCN3CCCCC3)nn2CC1(C)C(=O)NCc1ccccc1 (stereo not drawn) | i
Cc1ccc(C)c(CSc2nnc3n(CC(C)C)c(=O)c4ccc(C(=O)NC(C)C)cc4n23)c1 | i
CC[C@H](C)C(=O)O[C@H]1C[C@@H](C)C=C2C=C[C@H](C)[C@H](CC[C@@H]3C[C@@H](O)CC(=O)O3)[C@H]21 | i
Cc1ccc(N2C(=O)c3cc4sccc4n3CC2(C)C(=O)NC2CCCCCC2)cc1 (stereo not drawn) | i
CCCCN1C(=O)c2cc(C(=O)Nc3ccc(F)cc3)nn2CC1(C)C(=O)NC1CCCC1 (stereo not drawn) | i
CCc1cc2c(cc3n2CC(C)(C(=O)NC2CCCCC2)N(Cc2ccccc2)C3=O)s1 (stereo not drawn) | i
CCOC(=O)c1c(NC(=O)N2CCn3c(C)ccc3C2CC)sc2c1CCCC2 (stereo not drawn) | i
COc1cccc(CN2C(=O)c3cc4sccc4n3CC2(C)C(=O)NC2CCCCC2C)c1 (stereo not drawn) | i
CCOC(=O)c1cc2n(n1)CC(C)(C(=O)NC1CCCC1)N(Cc1ccc(OC)cc1)C2=O (stereo not drawn) | i
COc1cccc(-c2ccc(NC(=O)C3=C(C(=O)O)CCC3)c(F)c2)c1 | i
Cc1ccc(N2C(=O)c3cc4occc4n3CC2(C)C(=O)NC2CCC(C)CC2)cc1 (stereo not drawn) | i
O=C(c1nc2c(o1)CCN(Cc1cccc(F)c1)CC2)N1CCOCC1 | i
CCC(C)NC(=O)c1ccc2c(=O)n(C)c3nnc(SCc4cc(C)ccc4C)n3c2c1 (stereo not drawn) | i
CC1CCC(NC(=O)C2(C)Cn3c(nc4ccccc43)C(=O)N2Cc2ccc(OC(C)C)cc2)CC1 (stereo not drawn) | i
Cc1ccc(Nc2nccc(N(C)c3ccc4c(C)n(C)nc4c3)n2)cc1S(N)(=O)=O | +
O=C(CCc1nnc2ccc(NCCCN3CCCC3=O)nn12)NCc1ccc(F)cc1 | i
CCOc1ccc(CCNS(=O)(=O)c2ccc3oc(=O)c4ncn(C)c4c3c2)cc1OCC | i
CN1CCC(CNc2ccc3ncc(-c4cccc(OC(F)(F)F)c4)n3n2)CC1 | +!
O=C(CCc1nnc2n(Cc3ccc(Cl)cc3)c(=O)c3ccccc3n12)NCCCN1CCOCC1 | i
CC/C(=C(\c1ccc(O)cc1)c1ccc(OCCNC)cc1)c1ccccc1 | i
N=C(N)c1ccccc1 | i
COc1cc2nc(N3CCN(C(=O)c4ccco4)C4CCCCC43)nc(N)c2cc1OC (stereo not drawn) | +
Cc1cccc(CNC(=O)C2(C)Cn3cnc(C(=O)NCc4ccccc4F)c3C(=O)N2C2CC2)c1 (stereo not drawn) | i
COc1ccc(-c2cc3n(n2)CC(C)(C(=O)NCc2ccccc2OC)N(c2ccc(F)cc2C)C3=O)cc1 (stereo not drawn) | i
COCCN(C)Cc1ccc2nc3sc(C(=O)N(C)C4CCCCC4)cn3c2c1 | +
SMILES | Methyltransferases
Cn1cc(CN2CCN(c3ccc(C#N)cn3)CC2)c(-c2ccccc2)n1 | i
CCCn1c(=O)c2ccccc2n2c(SCC(=O)NCc3cccc(OC)c3)nnc12 | i
CCCn1c(=O)c2ccc(Cl)cc2n2c(=O)n(CC(=O)Nc3ccc(F)cc3)nc12 | i
N#C/C(=C1\Nc2ccccc2S1)c1ccnc(NCCc2cccnc2)n1 | +
C=Cc1ccc(Cn2nc3n(Cc4ccc(C)cc4)c(=O)c4ccccc4n3c2=O)cc1 | i
CCCNC(=O)CCc1ccnc(N2CCCC2)c1 | i
CNC(=O)c1c(F)cccc1Nc1nc(Nc2cc3c(cc2OC)CCN3C(=O)CN(C)C)nc2[nH]ccc12 | i
COC(=O)c1cc2n(n1)CC(C)(C(=O)NC1CCCCCC1)N(c1ccc(F)cc1)C2=O (stereo not drawn) | i
CC1(C)CC[C@]2(C(=O)O[C@@H]3O[C@H](CO)[C@@H](O)[C@H](O)[C@H]3O)CC[C@]3(C)C(=CCC4[C@@]5(C)C[C@@H](O)[C@H](O)[C@@](C)(CO)C5[C@H](O)C[C@]43C)C2[C@@H]1O (stereo partly drawn) | +
N[C@@H](Cc1c[nH]c2ccc(O)cc12)C(=O)O | i
COc1ccc(-c2nc(N3CCOCC3)cc3c2CN(Cc2ccccc2)C3=O)cn1 | i
CN1CCc2c(n(Cc3ccc(C(=O)NO)cc3)c3ccccc23)C1 | +
C[C@@H](Oc1cc(-n2cnc3ccc(OC4CCN(C)CC4)cc32)sc1C(N)=O)c1ccccc1Cl | +
COc1ccc(-c2cc3n(n2)CC(C)(C(=O)NCc2ccccc2)N(c2ccc(C)c(Cl)c2)C3=O)cc1 (stereo not drawn) | i
CCCN1C(=O)c2c(C(=O)NCc3ccc(OC)cc3)ncn2CC1(C)C(=O)NCc1ccccc1 (stereo not drawn) | i
CC(C)CCNC(=O)CCc1nnc2n(CCC(C)C)c(=O)c3ccccc3n12 | i
COc1cccc(CNC(=O)Cn2ccc3cc(S(=O)(=O)N4CCCCC4)ccc32)c1OC | i
C=CC[N+]1([C@H]2C[C@H]3[C@@H]4CC[C@H]5C[C@H](OC(C)=O)[C@@H](N6CCCCC6)C[C@]5(C)[C@H]4CC[C@]3(C)[C@H]2OC(=O)CC)CCCCC1 | +
COc1c2c(c(C)c3c1C(=O)OC3)O[C@@]1(C)CC(O)C(C(C)(C)O)[C@](C)(CCC(=O)O)[C@H]1C2 (stereo partly drawn) | i
O=C(O)CCc1cccc(O[C@@H]2O[C@H](CO)[C@@H](O)[C@H](O)[C@H]2O)c1O | +
O=C(Cn1nc2n(Cc3ccc(F)cc3)c(=O)c3ccccc3n2c1=O)Nc1ccccc1F | i
COc1ccccc1CCN1C(=O)c2ccc(-c3ccco3)n2CC1(C)C(=O)NC1CCCCC1 (stereo not drawn) | i
COc1cc(C)c(-c2nc(CN3CCOC(CCN)C3)c(C)o2)cc1C (stereo not drawn) | i
CC(C)OCCCn1c(=O)c2ccccc2n2c(SCC(=O)Nc3ccc(C(C)C)cc3)nnc12 | i
O=C(CCc1nnc2n(Cc3ccccc3Cl)c(=O)c3ccccc3n12)NCCN1CCOCC1 | i
SMILES | Methyltransferases
O=C(NCC1CCN(c2cc(-c3ccccc3)[nH]n2)CC1)c1ccc2nc[nH]c2c1 | i
Cc1ccc(NS(=O)(=O)c2cc3c(cc2Cl)n(C)c(=O)n3C)cc1F | i
COc1ccc(NC(=O)/C=C/c2ccc(Cl)cc2)cc1 | +
O=C(Cn1nc2n(Cc3ccccc3)c(=O)c3ccccc3n2c1=O)NC1CCCCC1 | i
COc1cc2c(cc1OC)CN(CCc1ccc(NC(=O)c3cccc4c(=O)c5cccc(OC)c5[nH]c34)cc1)CC2 | +
C=C1C(=O)OC2/C=C(\C)CC/C=C(\C(=O)O)CC/C=C(\C)CCC12 (stereo not drawn) | i
Cc1nc(N2CCCC2)nc(N2CCC3(CC2)OCCCC3O)c1C (stereo not drawn) | i
CCCn1c(=O)c2ccc(C(=O)NC(C)C)cc2n2c(SCC(=O)c3ccc(F)cc3)nnc12 | i
CCOc1ccc(C(=O)Cn2nc3n(Cc4ccc(F)cc4)c(=O)c4ccccc4n3c2=O)cc1 | i
